This is an account of results in paper PMC4336329 (PLoS ONE, 2015).

About 2,200 (0.71%) of roughly 310,000 compounds showed an effect of 50% or more. The effect is printed as a negative number. The sample holds strong results, similar compounds and a random draw of the others, so the mix is not that of the screen.

The target in this experiment is human ether-à-go-go-related gene (hERG) potassium channel (human, UniProt Q12809). Description: primary screen, population patch clamp on CHO cells stably expressing hERG; higher = less effect of the substance.
human ether-à-go-go-related gene (hERG) potassium channel, sequence (Q12809 whole entry, looked up): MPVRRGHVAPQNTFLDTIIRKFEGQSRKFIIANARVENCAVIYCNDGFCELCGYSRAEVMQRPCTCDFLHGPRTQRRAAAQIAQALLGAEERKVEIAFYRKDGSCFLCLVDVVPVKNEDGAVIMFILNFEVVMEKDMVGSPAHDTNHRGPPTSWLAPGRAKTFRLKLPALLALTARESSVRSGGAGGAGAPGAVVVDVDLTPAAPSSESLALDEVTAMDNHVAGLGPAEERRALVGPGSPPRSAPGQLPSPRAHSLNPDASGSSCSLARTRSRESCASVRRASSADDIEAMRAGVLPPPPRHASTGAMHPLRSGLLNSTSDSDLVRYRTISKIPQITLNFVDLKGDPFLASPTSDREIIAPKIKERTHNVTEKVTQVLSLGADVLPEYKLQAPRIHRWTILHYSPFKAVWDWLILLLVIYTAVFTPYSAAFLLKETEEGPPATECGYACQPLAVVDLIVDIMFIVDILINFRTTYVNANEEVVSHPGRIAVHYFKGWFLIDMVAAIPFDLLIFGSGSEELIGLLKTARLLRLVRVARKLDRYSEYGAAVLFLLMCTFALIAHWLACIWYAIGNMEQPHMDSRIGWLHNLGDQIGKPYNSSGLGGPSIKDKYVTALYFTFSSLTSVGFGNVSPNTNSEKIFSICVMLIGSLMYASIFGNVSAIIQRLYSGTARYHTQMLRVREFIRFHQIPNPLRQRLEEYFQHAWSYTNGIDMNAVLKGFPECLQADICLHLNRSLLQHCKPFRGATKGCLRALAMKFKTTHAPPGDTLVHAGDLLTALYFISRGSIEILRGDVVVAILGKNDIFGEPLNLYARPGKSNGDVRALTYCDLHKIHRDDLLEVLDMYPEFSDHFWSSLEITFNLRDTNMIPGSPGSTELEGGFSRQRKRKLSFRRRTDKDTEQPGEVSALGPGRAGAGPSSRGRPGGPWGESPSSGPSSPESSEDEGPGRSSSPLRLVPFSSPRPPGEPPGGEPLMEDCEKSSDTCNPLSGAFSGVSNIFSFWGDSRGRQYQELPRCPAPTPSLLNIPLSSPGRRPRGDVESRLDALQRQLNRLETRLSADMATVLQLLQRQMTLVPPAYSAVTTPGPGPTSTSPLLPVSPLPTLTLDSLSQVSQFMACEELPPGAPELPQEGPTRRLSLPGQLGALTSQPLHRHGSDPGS
With `O=C(N/C(=C\c1ccccc1)C(=O)N1CCOCC1)c1cccc(Br)c1`, the “hERG current change (%, negative = inhibition) at 1uM” value is given as 18.8%.
The figure for `CCCCN(C(=O)Nc1ccc(Cl)cc1)C1CCN(C(C)=O)CC1` is -19.1%; for `COc1ccc(-n2c(SCC(=O)Nc3ccccc3)nnc2-c2ccoc2C)cc1` it is 11.7%.
The figure for `CC(C)C[C@@H](COc1ccccc1)N1CCN(CC(C)C)CCC1=O` is -21.2%; for `O=C(Nc1nc(-c2nc3ccccc3s2)cs1)C1COc2ccccc2O1` (stereo not drawn) it is 13.3%.
As to `CCOC(=O)C1CCN(C(=O)CSC2=NCCS2)CC1`, the “hERG current change (%, negative = inhibition) at 1uM” value was 8.93%.
On to `CC1OC2(OC1C)C(=O)Nc1ccccc12` (stereo not drawn), for which the “hERG current change (%, negative = inhibition) at 1uM” value turned out to be 6.93%.
The figure for `COc1ccc(-c2[nH]c(-c3ccc(C)cc3)nc2SCC(=O)Nc2nccs2)cc1` is 21.6%.
Turning to `O=C(CSC(=S)N1CCCCC1)c1c(F)cccc1F`, the “hERG current change (%, negative = inhibition) at 1uM” value is 21.7%.
`N#Cc1ccccc1S(=O)(=O)N1CCN(CC(=O)Nc2ccccc2C(=O)NC2CC2)CC1`: the “hERG current change (%, negative = inhibition) at 1uM” value amounted to -25.4%.
The figure for `O=C(COc1ccc([N+](=O)[O-])cc1)N1CCc2ccccc2C1` is -15%.
For `Cn1cc(S(=O)(=O)N2CCC(C(N)=O)CC2)c(=O)n(C)c1=O`, the “hERG current change (%, negative = inhibition) at 1uM” value was 11%.
Consider `CC(=O)Nc1ccc2[nH]c3ccccc3c2c1`, for which the “hERG current change (%, negative = inhibition) at 1uM” value is given as 3.08%.
As for `Cc1oc(-c2ccc(Cl)cc2)nc1CN1CCCN(C(=O)c2ccco2)CC1`, the “hERG current change (%, negative = inhibition) at 1uM” value is -57.4%.
The result for `COc1ccc(C(=O)C2CCCN(C3Cc4ccccc4C3)C2)c(OC)c1` (stereo not drawn) reads -68.2%; that for `CCOC(=O)CNC(=O)c1cc2c(=O)[nH]c3ccc(C)cc3c2s1`, 11.1%; that for `COc1ccc(-n2ccnc(SCC(=O)NC3CCCC3)c2=O)cc1`, -4.46%.
`C=CCOc1ccccc1CN1CCC(CO)(CCOc2ccccc2)CC1`: the “hERG current change (%, negative = inhibition) at 1uM” value is -61.4%.
The figure for `CCOC(=O)C1(Cc2cccc(OC)c2)CCN(Cc2cc(OC)ccc2OC)CC1` is -7.48%.
The result for `O=C(Nc1ccccc1)c1ccc[n+](Cc2ccc([N+](=O)[O-])cc2)c1.[Br-]` reads 5.28%.
The result for `Cc1ccc(CCNC(=O)C2CCN(S(=O)(=O)N3CCC4(CC3)OCCO4)CC2)cc1` reads 9.02%; that for `O=C(/C=C/c1ccc([N+](=O)[O-])cc1)N1CCN(Cc2ccccc2)CC1`, -63.8%; that for `COc1ccc(CN2CCN(CCCc3ccccc3)CC2)c(OC)c1`, -64.9%.
`COc1ccccc1CN1CCCC(C(=O)c2ccccc2SC)C1` (stereo not drawn): the “hERG current change (%, negative = inhibition) at 1uM” value was determined as -27.3%.
The result for `CN1C[C@H](CNC(=O)OCc2ccccc2)C[C@@H]2c3cccc4c3c(cn4C)C[C@H]21` reads -1.63%; that for `CCOC(=O)c1cnc2c(C(=O)OC)cccc2c1NCc1cccnc1`, -55.5%.
The result for `CCc1ccc(-c2nc(CN3CCC(C(=O)NCCc4ccc(OC)c(OC)c4)CC3)c(C)o2)cc1` reads -40%.
For the molecule `O=C(NCc1ccco1)c1sc(=S)n2c1[nH]c(=O)c1ccccc12`, the “hERG current change (%, negative = inhibition) at 1uM” value is -4.07%.
Regarding `CCOC(=O)C1(CCOc2ccccc2)CCN(Cc2cccc(OC)c2)CC1`, the “hERG current change (%, negative = inhibition) at 1uM” value stood at -24.4%.
The result for `Cc1cc(C)nc(-n2nc(C)cc2NC(=O)c2cccc(S(=O)(=O)N(C)C)c2)n1` reads 8.89%.
In the case of `Cc1cccn2c(=O)c(C=Nc3ccccc3)c(NCCO)nc12`, the “hERG current change (%, negative = inhibition) at 1uM” value is reported as 6%.
For `COc1cc(CN2CCN(Cc3ccc(C)cc3)CC2)c([N+](=O)[O-])cc1OC.O=C(O)C(=O)O`, the “hERG current change (%, negative = inhibition) at 1uM” value is -73.4%.
As for `CCOc1cccc(CN2CCC(n3nccc3NC(=O)CCCc3ccccc3)CC2)c1`, the “hERG current change (%, negative = inhibition) at 1uM” value is 9.19%.
The figure for `CC(=O)c1ccc(S(=O)(=O)N2CCCC(N(C)CCc3ccccn3)C2)cc1` (stereo not drawn) is -44.4%.
Take `O=C(COC(=O)c1ccc2ccccc2n1)c1ccc(F)cc1`: the “hERG current change (%, negative = inhibition) at 1uM” value is -5.55%.
For the molecule `Cc1cc(=O)[nH]c(N/N=C/c2cccc([N+](=O)[O-])c2)n1`, the “hERG current change (%, negative = inhibition) at 1uM” value was 9.49%.
The figure for `Cc1noc(C)c1C(=O)Nc1nc2ccc(F)cc2s1` is 2.2%; for `COc1ccc(N2C(=O)/C(=C\c3ccco3)N=C2SCC(=O)N(C(C)C)C(C)C)cc1Cl` it is 20.1%.
Take `CC(C)(C)CC(=O)OCC(=O)Nc1cc(C(C)(C)C)nn1-c1ccccc1`: the “hERG current change (%, negative = inhibition) at 1uM” value is -12.9%.
For `COc1cc(O)c(C(CC(=O)N2CCCC(C)C2)c2ccc3c(c2)OCO3)c(OC)c1` (stereo not drawn), the “hERG current change (%, negative = inhibition) at 1uM” value is 14.5%.
Regarding `O=C(CN1CCN(c2ccc([N+](=O)[O-])cc2)CC1)c1ccccc1`, the “hERG current change (%, negative = inhibition) at 1uM” value was -9.94%.
The result for `COc1cc(CN2CCN(c3cccc(C)c3C)CC2)cc(OC)c1O` reads -20.4%; that for `COc1ccc(N2CCN(CCC(N)=O)CC2)cc1`, 14.6%.
As for `O=C(NCCN=C1NS(=O)(=O)c2ccccc21)c1ccc2nccnc2c1`, the “hERG current change (%, negative = inhibition) at 1uM” value is 18.3%.
The figure for `CCN(CC)CC(=O)N1CCCC(C(=O)c2ccccc2OC)C1` (stereo not drawn) is 6.77%.
On to `CC(C)Cc1ccc(C(C)C(=N)N)cc1.Cl` (stereo not drawn), for which the “hERG current change (%, negative = inhibition) at 1uM” value was 10.2%.
The result for `CC1CCN(CC(=O)Nc2ccccc2C(=O)NC2CC2)CC1` reads 5.31%; that for `CC(C)CN1CCC(=O)N([C@H](CO)c2ccccc2)CC1`, 12.6%; that for `Cc1cccc(OCC(=O)NC(=S)Nc2ccc(S(=O)(=O)NC3CCCCC3)cc2)c1`, 11.2%.
For the molecule `COc1ccc(CN2CCN(CC3CC3)CC2CCO)c(C)c1C` (stereo not drawn), the “hERG current change (%, negative = inhibition) at 1uM” value is given as 13.2%.
Regarding `COc1ccc(OCC(=O)Nc2c(C(=O)N3CCN(C)CC3)oc3ccccc23)cc1`, the “hERG current change (%, negative = inhibition) at 1uM” value turned out to be -15%.
Consider `Cc1ccc2c(c1)nnn2C1CCN(CC(=O)c2ccc(Cl)cc2)CC1`, for which the “hERG current change (%, negative = inhibition) at 1uM” value came to -6.32%.
The result for `COc1ccc2[nH]c(CN3CCC(CO)(CCOc4ccccc4)CC3)c(C)c2c1` reads 9.37%.
The figure for `COc1cccc(C(=O)NCCCN2CCN(CCCNC(=O)c3cccc(OC)c3)CC2)c1` is -65.2%; for `CCN1CCN(c2ncnc3scc(-c4ccc(C)cc4)c23)CC1` it is 3.26%.
The result for `C=Cc1ccc(Cn2c(=O)n(C)c(=O)c3sccc32)cc1` reads 12.4%; that for `O=C(O)CC1SC(=O)N(CC(=O)c2ccccc2)C1=O` (stereo not drawn), 8.06%; that for `OC(c1ccccc1)(c1ccc(Cl)cc1)C1CN2CCC1CC2` (stereo not drawn), -11.9%.
On to `CCCCOc1ccc(C(=O)NCC(=O)N2CC=C(c3ccccc3)CC2)cc1`, for which the “hERG current change (%, negative = inhibition) at 1uM” value is 10.7%.
As for `Cc1cccc(N2CCN(CC(O)COCc3cccs3)CC2)c1C` (stereo not drawn), the “hERG current change (%, negative = inhibition) at 1uM” value is reported as -63.9%.
For the molecule `COCCCn1c(=N)c(C(N)=S)cc2c(=O)n3cccc(C)c3nc21`, the “hERG current change (%, negative = inhibition) at 1uM” value was -70.3%.
The figure for `COCCn1c(SCC(=O)N(C)C2CCS(=O)(=O)C2)nc2ccccc2c1=O` (stereo not drawn) is 4.99%; for `COc1ccc(CCNC(=O)c2cc3c(=O)n4ccccc4nc3n(CC3CCCO3)c2=N)cc1OC` (stereo not drawn) it is -90.3%.
On to `COC(=O)c1ccc(NC(=O)c2cc[n+]([O-])cc2)cc1`, for which the “hERG current change (%, negative = inhibition) at 1uM” value amounted to 10.9%.
For the molecule `COc1ccc(CN2CCN(Cc3ccc(C)cc3)CC2)c(OC)c1.O=C(O)C(=O)O`, the “hERG current change (%, negative = inhibition) at 1uM” value was determined as -18.9%.
Turning to `Cc1sc2nc(CSc3ccccc3)nc(NCCN(C)C)c2c1C`, the “hERG current change (%, negative = inhibition) at 1uM” value is listed as -50.1%.
`O=C(NCCCn1ccnc1)/C(=C/c1ccc(Cl)cc1)NC(=O)c1ccccc1`: the “hERG current change (%, negative = inhibition) at 1uM” value is listed as -82.5%.
In the case of `O=C(COc1ccccc1)Nc1ccccc1C(=O)NCc1ccco1`, the “hERG current change (%, negative = inhibition) at 1uM” value is 6.35%.
The result for `CCOC(=O)C1(CC2CC2)CCN(Cc2cnc(N(C)C)s2)CC1` reads 3.01%; that for `Cc1ccc(Cn2c(N3CCCCCC3)nc3c2c(=O)[nH]c(=O)n3C)cc1`, 2.45%; that for `COc1cccc(CN2CCN(C(=O)COc3ccc4ccccc4c3)CC2)c1`, 10.5%.
In the case of `Cc1cc(N2CCN(C(c3ccccc3)c3ccccc3)CC2)n2ncnc2n1`, the “hERG current change (%, negative = inhibition) at 1uM” value is listed as 8.18%.
Take `COc1ccc(CCC(C)NCc2cccc(Br)c2)cc1` (stereo not drawn): the “hERG current change (%, negative = inhibition) at 1uM” value is recorded as -32.1%.
For `COc1cccc(-c2nc3n(n2)C(c2ccc4c(c2)OCO4)C(C(N)=O)=C(C)N3)c1` (stereo not drawn), the “hERG current change (%, negative = inhibition) at 1uM” value is 6.43%.
With `O=C(Cc1ccccc1)N1CCC2(CC1)NCCc1[nH]cnc12`, the “hERG current change (%, negative = inhibition) at 1uM” value is 20.4%.
The figure for `Cc1ccc(N2C(=O)C(CN3CCCCC3)C2c2ccccc2)cc1` (stereo not drawn) is -4.6%.
Take `O=C(NC1CCN(Cc2ccccc2)CC1)c1ccccc1`: the “hERG current change (%, negative = inhibition) at 1uM” value is listed as 2.84%.
The result for `COc1ccc(OCC(O)COc2ccc(C(=O)O)cc2)cc1` (stereo not drawn) reads 8.21%; that for `CCN(CC)C(=O)c1ccc(NC(=O)c2ccc(-n3cncn3)c([N+](=O)[O-])c2)cc1`, 4.18%.
The result for `Cc1oc(-c2cccc(Cl)c2)nc1CN1CCC(C(=O)NCCCN2CC(C)CC(C)C2)CC1` (stereo not drawn) reads 13.9%.
The figure for `CC1CCCCN1C(=O)Nc1cccc(C(F)(F)F)c1` (stereo not drawn) is 9.57%.
In the case of `Cc1cc(C=C2C(=O)NC(=O)NC2=O)c(C)n1-c1ccc2c(c1)OCO2`, the “hERG current change (%, negative = inhibition) at 1uM” value is 13.5%.
The result for `O=C(c1cnn2c(C(F)(F)F)cc(-c3ccco3)nc12)N1CCCc2ccccc21` reads -1.81%.
The figure for `CCc1ccc2[nH]c(=O)c(CN(CCN(C)C)C(=O)Nc3ccccc3OC)cc2c1` is -41.4%.
The figure for `CC1CCC(C(C)C)C(OC(=O)C[n+]2cc(-c3ccc(Cl)cc3)n3c2CCC3)C1.[Cl-]` (stereo not drawn) is -25.6%.
`CCOc1ccccc1C(=O)NC(C)c1ccc(-n2ccnc2)cc1` (stereo not drawn): the “hERG current change (%, negative = inhibition) at 1uM” value came out at -34.8%.
The figure for `Br.CCn1c2c(c(=N)c3c1CCC3)CCCC2` is 4.22%.
